# Shown are actives, neighbours in structure and some others; about 2.9% of the full set was active somewhere.
# rCAG binder = binders of r(CAG) RNA repeats, primary screen, biochemical, fluorescence | inhibition, % at 3 µM | AID 651821, 2012 | 1.3% of 370,000 active | r(CAG) RNA repeat, TO-PRO-1 dye displacement fluorescence;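 active = inhibition above the plate cutoff, the mean of all test compounds on that plate plus 3 SD, cut at about 35% in these data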;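 also: 0% = DMSO alone and 100% = 100 µM mitoxantrone as full dye displacement; higher means more dye released from RNA so lower well fluorescence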
# EBNA-1 inhibitor = EBNA-1 DNA-binding inhibitors, primary screen, biochemical, fluorescence polarization; inhibition, % at 14.8 µM; 0.34% of 300,000 active; AID 1950, 2009; in the data active = inhibition above about 28%
# ZTA counter = blocks Epstein-Barr virus ZTA, an EBNA-1 counter-screen; 0.15% of 320,000 active; P03206; inhibition, % at 11 µM; ZTA-DNA binding, fluorescence polarization; in the data active = inhibition above about 33%
# Target sequence (P03206 whole entry, looked up): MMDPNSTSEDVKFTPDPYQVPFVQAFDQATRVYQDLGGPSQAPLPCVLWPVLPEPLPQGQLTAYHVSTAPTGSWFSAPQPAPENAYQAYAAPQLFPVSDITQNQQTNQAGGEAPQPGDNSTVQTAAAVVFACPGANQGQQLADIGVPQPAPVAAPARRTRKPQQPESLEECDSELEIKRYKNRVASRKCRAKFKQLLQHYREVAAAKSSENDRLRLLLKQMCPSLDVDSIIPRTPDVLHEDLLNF
# PAFAH1B3 FP inh = PAFAH1B3 enzyme inhibitors, primary screen, biochemical, fluorescence polarization, human; inhibition, % at 3.39 µM; Platelet-activating factor acetylhydrolase IB subunit alpha1 (Homo sapiens), Q15102; 0.28% of 340,000 active; recombinant PAFAH1B3, FP-rhodamine probe;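 active = inhibition above the screen-wide average of all tested compounds plus 3 SD, cut at about 25% in these data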;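 also: 0% = enzyme with DMSO only and 100% = wells lacking PAFAH1B3 protein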
# Target sequence (Q15102 whole entry, looked up): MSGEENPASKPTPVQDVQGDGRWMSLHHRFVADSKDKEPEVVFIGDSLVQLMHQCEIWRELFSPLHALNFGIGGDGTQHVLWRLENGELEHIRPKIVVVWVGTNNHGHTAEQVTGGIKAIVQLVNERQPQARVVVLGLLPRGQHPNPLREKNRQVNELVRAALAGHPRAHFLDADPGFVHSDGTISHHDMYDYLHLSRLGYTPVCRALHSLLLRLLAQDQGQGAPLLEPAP
# PAFAH2 inh = PAFAH2 enzyme inhibitors, primary screen, biochemical, fluorescence polarization, human; Platelet-activating factor acetylhydrolase 2, cytoplasmic (Homo sapiens), Q99487; recombinant PAFAH2, FP-rhodamine activity probe; inhibition, % at 3.39 µM; 0.99% of 340,000 active; AID 492956, 2010;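 active = inhibition above the mean over all tested compounds plus 3 SD, cut at about 30% in these data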;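 also: inhibitors block probe labeling of enzyme so polarization drops; 0% = enzyme with DMSO and 100% = wells lacking PAFAH2 protein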
# PAFAH1B2 FP inh = PAFAH1B2 enzyme inhibitors, primary screen, biochemical, fluorescence polarization, human. Platelet-activating factor acetylhydrolase IB subunit alpha2 (Homo sapiens), P68402. recombinant PAFAH1B2, FP-rhodamine activity probe. inhibition, % at 3.39 µM. 1.2% of 340,000 active. AID 492953, 2010;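 active = inhibition above the mean of all tested compounds plus 3 SD, cut at about 24% in these data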;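 also: 0% = enzyme with DMSO and 100% = wells lacking PAFAH1B2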
# rCAG bind conf = small molecules binding CAG repeat RNA – biochemical, fluorescence, confirmation; shares compounds with rCAG binder; r(CAG) RNA repeat, TO-PRO-1 dye displacement fluorescence; inhibition, % at 3 µM; 70% of 4,300 active;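 active = inhibition above a per-plate cutoff, the mean inhibition of sample wells plus 3 SD, cut at about 35% in these data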;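 also: loss of TO-PRO-1 fluorescence as compound displaces dye from 1x1 AA loop RNA; 0% = DMSO only wells and 100% = 100 µM mitoxantrone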
# DNA CAG counter = displacement of TO-PRO-1 from CAG DNA duplex, counter-screen for rCAG RNA repeat binder project, biochemical, fluorescence, TO-PRO-1 dye, d(CAG) DNA oligo | shares compounds with rCAG binder | d(CAG) DNA oligo TO-PRO-1 dye displacement | inhibition, % at 3 µM | 94% of 4,300 active | AID 652068, 2013;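 active = inhibition above its plate's cutoff, the mean test-well inhibition plus 3 SD, cut at about 4.8% in these data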;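 also: 0% = DNA dye mix with DMSO and 100% = 100 µM mitoxantrone; hits displace the dye from DNA and so lower well fluorescence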
# The depositor's hits bear a star; x = no result given.
SMILES,rCAG binder,EBNA-1 inhibitor,ZTA counter,PAFAH1B3 FP inh,PAFAH2 inh,PAFAH1B2 FP inh,rCAG bind conf,DNA CAG counter
Cc1ccsc1C(=O)NCc1ccc(Cl)cc1,-4,5,15,x,x,x,x,x
O=C(COc1ccccc1Cl)Nc1ccccc1C(=O)Nc1cccc(C(=O)O)c1,40*,-2,1,3,17,-2,23,2
O=C(O)c1ccc(N2C(=O)CC(SC(=NCc3ccc4c(c3)OCO4)Nc3ccccc3)C2=O)cc1 (stereo not drawn),69*,-3,15,7,0,4,62*,23*
Fc1cccc2sc(Nc3nc4c(F)cccc4s3)nc12,58*,17,3,5,-8,2,60*,24*
Cc1ccc(C(=O)Nc2ccccc2C(=O)O)cc1S(=O)(=O)NC1CCCCC1,70*,-3,-14,9,-3,5,61*,22*
Cc1ccccc1/C(N)=N/OC(=O)c1ccc(F)cc1,1,9,3,5,4,14,x,x
Cc1ccnc(NS(=O)(=O)c2ccc(NC(=O)C34CC5CC(CC(C5)C3)C4)cc2)n1,13,7,12,3,3,18,x,x
Cc1ccc(C(=O)Nc2nnc(NC(=S)Nc3ccccc3)s2)cc1,70*,5,-1,-32,-34,-19,39*,30*
CC(=O)Oc1ccc(/C=C(\NC(=O)c2cccc(Br)c2)C(=O)Nc2ccc(C(=O)O)cc2)cc1,50*,7,-9,15,3,5,27,6.4*
O=C(CCN1C(=O)/C(=C\C=C\c2ccccc2)SC1=S)Nc1ccc(C(=O)O)cc1,46*,15,6,-4,-5,-8,78*,43*
Cc1ccc(NC(=O)c2ccc(NCCN)c([N+](=O)[O-])c2)cc1Cl,38*,-3,-2,-9,-11,1,22,-2
COc1ccc(CSc2nnc(SCC(=O)Nc3ccc(S(N)(=O)=O)cc3)s2)cc1,14,x,x,x,x,x,x,x
O=[N+]([O-])c1c(Nc2ccccc2O)cc(Cl)c2nonc12,41*,x,x,9,7,6,20,9.7*
O=S(=O)(N/N=C/c1ccc(Cl)cc1)c1ccc(Cc2ncc(C(F)(F)F)cc2Cl)s1,45*,2,5,5,8,13,65*,26*
CC(C)[C@H](NC(=O)OC(C)(C)C)c1cc(C(=O)N2CCOCC2)c(N)s1,4,x,x,x,x,x,x,x
C=CCN1C(=O)[C@@H](CC(=O)NCCCC)[C@]2(C(=O)OC)CCCCC=C12,1,x,x,x,x,x,x,x
Clc1cccc(Cc2c(C3CCCCC3)nc3ccc(Br)cn23)c1,36*,x,x,x,x,x,23,3
CCC(C)c1ccc(C2C3=C(Nc4nc(N)[nH]c(=O)c42)c2ccccc2C3=O)cc1 (stereo not drawn),43*,0,4,-1,-2,-2,47*,29*
O=C(CSc1ncnc2scc(-c3ccccc3)c12)Nc1ccc(C(=O)O)cc1,35*,-4,0,7,-1,11,35*,10*
CC(/C=C1\SC(=S)N(NC(=O)c2cccc(O)c2)C1=O)=C\c1ccccc1,40*,-12,10,-3,-6,-1,26,12*
O=C(OCCCN1CCC2(CCC(c3ccccc3)CC2)C1=O)c1ccccc1 (stereo not drawn),3,x,x,x,x,x,x,x
CC(=O)c1ccc(NC(=O)C(C)OC(=O)c2ccc(NS(=O)(=O)c3ccc(F)c(F)c3)cc2)cc1 (stereo not drawn),53*,-3,-10,0,2,-5,43*,17*
C=CCOc1c(Cl)cc(CNc2ccc(C)c(Cl)c2)cc1OC,x,-2,7,x,x,x,x,x
O=C(Nc1ccc2c(c1)OCCO2)C1c2ccccc2OCC(=O)N1Cc1ccco1 (stereo not drawn),5,x,x,x,x,x,x,x
O=C(CCN1C(=O)/C(=C\c2ccccc2F)SC1=S)Nc1ccc(C(=O)O)c(O)c1,94*,11,7,5,11,6,84*,60*
SMILES,rCAG binder,EBNA-1 inhibitor,ZTA counter,PAFAH1B3 FP inh,PAFAH2 inh,PAFAH1B2 FP inh,rCAG bind conf,DNA CAG counter
Cc1ccc(S(=O)(=O)Nc2ccccc2C(=O)Nc2ccc(S(=O)(=O)Nc3nccc(C)n3)cc2)cc1,59*,0,0,-2,16,4,55*,24*
CCOc1cc2c(c3c1C(c1ccccc1)N(S(=O)(=O)c1ccc(C)cc1)C3)C(=O)C=CC2=O (stereo not drawn),60*,x,x,x,x,x,54*,25*
COC1=CC(=O)OC(c2cccc(Cl)c2)C1 (stereo not drawn),1,x,x,x,x,x,x,x
N#Cc1ccc(Cn2ccc3ccc(-c4ccc5ccn(Cc6ccc(C#N)cc6)c5c4)cc32)cc1,13,x,x,x,x,x,x,x
O=C(Cn1cc(COc2ccc(Cl)c(Cl)c2)nn1)NS(=O)(=O)c1ccccc1OC(F)(F)F,62*,x,x,x,x,x,48*,16*
CCC1CCCCN1C(=O)c1cccc(S(=O)(=O)Nc2cc(C(F)(F)F)ccc2Cl)c1 (stereo not drawn),36*,12,0,3,4,8,56*,16*
COc1cc(/C=C2/SC(=S)N(Cc3ccccc3)C2=O)ccc1OCC(=O)O,72*,2,4,-4,5,2,86*,55*
O=C(C1CCCN1S(=O)(=O)c1ccc(F)cc1)N1CCc2ccccc2C1 (stereo not drawn),2,x,x,x,x,x,x,x
C[C@H]1COc2cc(Br)ccc2S(=O)(=O)N1Cc1cn(CCC2OCCCO2)nn1,2,x,x,x,x,x,x,x
COC(=O)CC1=NN(c2ccc(OC)cc2)C(=O)/C1=C\c1ccc(Cl)cc1,68*,-8,10,9,2,4,83*,41*
CCOc1cc(-c2c(C#N)c(=O)[nH]c3c2c(C)nn3-c2ccc(F)cc2)ccc1O,48*,13,-4,-1,2,1,27,6.6*
O=C(O)c1cc(-n2nnnc2SCc2ccccc2F)ccc1Cl,1,-8,-4,2,0,1,x,x
COc1ccccc1CCCNC(=O)C1CCC(=O)N(CCc2ccc(Cl)cc2)C1 (stereo not drawn),-6,-7,-4,6,6,6,x,x

# Assay outcomes deposited in PubChem by The Scripps Research Institute Molecular Screening Center.
